Compounds with a hit are over-represented: about 2.8% of the library has one in this group of screens.
CF NFkB block: cystic fibrosis NF-kB activation inhibition. 0.86% of 360,000 active. inhibition, % at 5 µM. KKLEB NF-kB-GFP reporter, PAF-induced, GFP fluorescence overnight;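 active = at least 50% inhibition at 5 µM, scaled per plate between neutral and stimulator controls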;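 also: PAF is a Pseudomonas aeruginosa culture filtrate used as stimulus; plate controls were PAF-stimulated DMSO wells for no effect and unstimulated DMSO wells for full effect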
KKLEB cytotox: counter-screen for CF NF-kB inhibitors: cytotoxicity; KKLEB CF airway cells viability, ATPlite luminescence, overnight; hits give low values; cells stimulated with P. aeruginosa culture filtrate; activity change (cytotoxicity), % at 5 µM; 0.36% of 360,000 active; AID 602141;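 active = corrected activity change at or below -50% at 5 µM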
MITF TRPM1 inh: reduces MITF-dependent TRPM1 promoter luciferase signal; 0.83% of 330,000 active; SK-MEL-5 TRPM1 promoter luciferase, 24 h; AID 488899; inhibition, % at 12.5 µM;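 active = mean inhibition across replicates of 60% or more, whatever share of single replicates reaches that level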
Peg3 prom inh: reduces Peg3 promoter-driven luciferase expression in HeLa; HeLa PEG-Prom luciferase reporter, luminescence, overnight; inhibition, % at 20 µM; 1.7% of 360,000 active; AID 588405;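 active = inhibition of at least 50% at 20 µM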
Shn3 3UTR inh: Schnurri-3 reporter inhibition in Clone20 osteoblasts; Clone20 osteoblast Shn3 3'UTR firefly luciferase, 24 h; inhibition, % at 12.5 µM; 0.52% of 360,000 active;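 active = mean inhibition of at least 75% with every replicate also reaching 75%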;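 also: 0% = median of neutral control wells and 100% = pilot-screen positive control compound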
HIF-2a inh: HIF-2a inhibition; 786-0 RCC cells HIF-2a reporter, luciferase luminescence, overnight; inhibition, % at 18.8 µM; 0.72% of 360,000 active; AID 624352;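 active = inhibition of the luminescence signal of 40% or more relative to plate controls, in a single-dose primary screen at 18.75 µM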
* marks the source's active call; other numbers are inactive results; nt = no result shown.

SMILES	CF NFkB block	KKLEB cytotox	MITF TRPM1 inh	Peg3 prom inh	Shn3 3UTR inh	HIF-2a inh
COCCNC(=O)C(c1ccc(C)cc1)N(Cc1cccs1)C(=O)CCC(=O)Nc1ccccn1 (configuration not stated)	-10	13	19	4	3	8
C[N+]1=C(/C=C/Nc2ccccc2Cl)C(C)(C)c2ccccc21	-35	-4	4	8	77	2
COc1ccc(-c2c(-c3ccc(O)cc3O)n[nH]c2C(F)(F)F)cc1	-8	0	28	0	17	16
Cc1ccc(S(=O)(=O)n2ccc3c(OCCOCCSCC(NC(=O)OC(C)(C)C)C(=O)O)cccc32)cc1 (configuration not stated)	1	6	5	27	13	17
COc1cc(C(=O)N/N=C/c2sccc2C)cc(OC)c1OC	52*	-10	50	-8	22	20
COc1cc(OC)c2ccc(=O)oc2c1C(CCN1CCCC1)c1ccc2c(c1)OCO2 (configuration not stated)	22	-18	-12	-8	20	7
C=CC(=O)N1C/C(=C/c2ccc(F)cc2)C(=O)/C(=C\c2ccc(F)cc2)C1	91*	-69*	96*	107*	91*	82*
Cc1c(Cl)cccc1N/C(SCC(=O)N1CCCCCC1)=C(/C#N)c1nc2ccccc2s1	54*	-65*	46	45	45	36
COc1ccc(C(=O)OCC(=O)c2ccc(CNC(C)=O)s2)cc1	0	0	-16	-38	-44	-48
COCC1CCN(C(=O)c2cc(COc3ccc4ncccc4c3)on2)CC1	-1	-2	-1	-8	86*	4
CC(C)N1CCc2c(sc(NC(=O)c3cc(-c4cccs4)nc4ccccc34)c2C(N)=O)C1	-59	-18	3	78*	15	26
Cc1c(N=C2C=CC(=O)c3ccccc32)c(=O)n(-c2ccccc2)n1C	15	3	71*	47	-12	-58
Cc1c(C(=O)OCc2ccccc2)[nH]c2c1C(=O)CC(c1ccco1)C2 (configuration not stated)	57*	-30	18	-7	86*	-28
CN(C(=O)COC(=O)c1cccs1)c1ccccc1	-30	0	nt	-24	16	-12
O=C(O)CCC(=O)Nc1cccc(-c2csc(-c3ccccc3)n2)c1	14	5	34	-1	16	83*
COc1cc(-c2cc(NC(C)=O)c3ncc(-c4cc(OC)c(OC)c(OC)c4)n3c2)cc(OC)c1OC	-64	-5	nt	52*	9	-84
Cn1c(SCC(=O)NCC2CCCO2)ncc(C(=O)Nc2ccc(Cl)cc2)c1=O (configuration not stated)	41	-2	67*	59*	20	-61
COc1cc(C(=O)COC(=O)c2ccc([N+](=O)[O-])o2)cc(OC)c1OC	4	0	16	4	1	-8
Cc1ccc(NCC2(N=Cc3ccccc3)OC(CO)C(O)C2O)cc1 (configuration not stated)	41	-14	9	11	-7	-13
Cn1c(CC(=O)Nc2ccccc2F)nnc1SCC(=O)NC1=NCCS1	-15	-6	6	5	-2	1
Nc1nc(N)c2cc(Sc3ccc4ccccc4c3)ccc2n1	35	-16	nt	107*	85	14
N#C/C(=C/c1ccc(N2CCCCCC2)o1)c1ccc(F)cc1	-10	2	11	-48	64	71*
CCC(C)Nc1nc(-c2cccc(OC)c2O)nc2ccccc12 (configuration not stated)	-3	9	3	54*	30	-27
N=c1c2c(n(Cc3ccc(F)cc3)c3c1CCC3)CCCC2	-7	10	33	-1	52	12
CC1=NC(=O)C(N=Nc2cccc(C(=O)O)c2)N1c1ccccc1 (configuration not stated)	2	-1	81*	47	-7	54*
COc1cc(SC#N)ccc1N=Cc1c(C)[nH]n(-c2ccc(Cl)cc2)c1=O	-13	9	45	56*	68	12
O=C(CSCc1cccc(Br)c1)N=Nc1c(O)[nH]c2ccccc12	11	2	13	9	3	-17
c1ccc(-c2noc(-c3ccno3)n2)nc1	-6	26	-12	-37	-8	-68
CC[C@H](C)[C@@H](CN[C@H](CCCCNC)CNC)NCC1CCCC1	0	2	3	-9	4	11

Bioassay records: PubChem BioAssay, several laboratories
